# Inconclusive results are not listed. A number with no mark means an inactive call. Active and inactive are the calls of the source. The call rests on the fitted dose curve; in most records, active means well fitted curve in the direction sought with a large enough effect; inconclusive means small, poorly fitted or top-dose-only effect, or another doubt; inactive means no such curve, though single readings can be large; an effect the other way counts as inactive or inconclusive.
# What was measured:
# [1] = test system: Tov112D; test: Primary qHTS to identify gynecologic anti-cancer compounds using libraries of approved drugs and bioactive compounds (AID 1345084); conditions: Gynecologic cancer cell panel viability, ATPlite luminescence, 48 h; series mostly up to 57.5 µM; further: nearly all actives have a fitted effect of over 55% in size
# Summary of the method: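 Cells, 1,000 per well, were allowed to settle for 16 h at 37 C before compound addition. Five concentrations were tested for 48 h, and viability was read by ATPlite luminescence after 15 min at room temperature.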
# [2] = Drug repurposing screens with cells derived from glioblastoma tumor samples (AID 1345199); conditions: GBM patient neurospheres viability, ATP luminescence, 48 h; further: nearly all actives have a fitted effect of over 40% in size
# Summary of the method: (§1)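 Four patient lines of CD133+ GBM neurospheres were screened at several concentrations; hits were retested in those lines plus three slower-growing GBM lines, using 48-hour treatment and ATP-based viability.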
# [3] = test system: astro; test: as above; conditions: viability, ATP luminescence, 48 h; series mostly up to 45.9 µM
# Summary of the method: as §1
# [4] = at 45.9 µM (top of the series), tumour line B
# [5] = at 45.9 µM (top of the series), tumour line D
# [6] = at 46.1 µM (top of the series), tumour line C
# [7] = at 46 µM (top of the series), tumour line A
# [8] = at 20 µM (top of the series), tumour line C
# [9] = at 21.2 µM (top of the series), tumour line B
# [10] = at 21.2 µM (top of the series), tumour line D
# On the % scale 0 is the no-effect control and ±100 the full control effect; potency means the concentration at half of the fitted maximal effect.
structure (smiles),measurement,setting,value
CN(CCOc1ccc(NS(C)(=O)=O)cc1)CCc1ccc(NS(C)(=O)=O)cc1,Potency,[1],inactive
same,"activity, negative = cell killing",[2]; [4],-5.75%
same,"activity, negative = cell killing",[2]; [5],-4.11%
same,"activity, negative = cell killing",[2]; [6],4.34%
CNCCCC12CCC(c3ccccc31)c1ccccc12,Potency,[1],inactive
same,"activity, negative = cell killing",[2]; [6],31.2%
same,Potency,[2]; tumour line A,7.94 µM (active)
same,Potency,[2]; tumour line B,17.8 µM (active)
same,Potency,[2]; tumour line D,22.4 µM (active)
O=C(c1ccc(OCCN2CCCCC2)cc1)c1c(-c2ccc(O)cc2)sc2cc(O)ccc12,Potency,[1],inactive
O=C(c1ccc(F)cc1)C1CCN(CCn2c(=O)[nH]c3ccccc3c2=O)CC1,Potency,[1],inactive
same,"activity, negative = cell killing",[2]; [5],-39.8%
same,"activity, negative = cell killing",[2]; [6],7.2%
same,Potency,[2]; tumour line A,3.98 µM (active)
CCC1(C)CC(=O)NC1=O (centres undefined),Potency,[1],inactive
same,"activity, negative = cell killing",[2]; [4],-5.39%
same,"activity, negative = cell killing",[2]; [5],-6.6%
same,"activity, negative = cell killing",[2]; [7],-18.2%
same,"activity, negative = cell killing",[2]; [6],-11.1%
CC(COc1ccccc1)N(CCCl)Cc1ccccc1 (centres undefined),Potency,[1],inactive
same,"activity, negative = cell killing",[2]; [4],-26.4%
same,"activity, negative = cell killing",[2]; [6],-13%
same,Potency,[2]; tumour line A,20 µM (active)
COc1ccc(C2CNC(=O)C2)cc1OC1CCCC1 (centres undefined),Potency,[1],inactive
same,"activity, negative = cell killing",[2]; [8],-0.6%
same,"activity, negative = cell killing",[2]; [9],-12.9%
same,"activity, negative = cell killing",[2]; [10],-16.7%
same,"activity, negative = cell killing","[2]; at 21.3 µM (top of the series), tumour line A",-26.3%
CN1CCN(C2=Nc3cc(Cl)ccc3Nc3ccccc32)CC1,Potency,[1],inactive
same,"activity, negative = cell killing",[2]; [6],1.71%
same,Potency,[2]; tumour line A,11.2 µM (active)
same,Potency,[2]; tumour line D,35.5 µM (active)
Cc1cc(C(C)(C)C)c(O)c(C)c1CC1=NCCN1,Potency,[1],inactive
same,"activity, negative = cell killing",[2]; [4],-18.7%
same,"activity, negative = cell killing",[2]; [5],-26.9%
same,"activity, negative = cell killing",[2]; [6],5.76%
Clc1ccc(C(c2ccccc2Cl)C(Cl)Cl)cc1 (centres undefined),Potency,[1],inactive
same,"activity, negative = cell killing",[2]; [6],32.2%
same,Potency,[2]; tumour line A,22.4 µM (active)
Clc1ccccc1C(c1ccccc1)(c1ccccc1)n1ccnc1,Potency,[1],inactive
same,"activity, negative = cell killing",[2]; [8],1.49%
same,Potency,[2]; tumour line A,11.2 µM (active)
C[C@H]1c2cccc(O)c2C(O)=C2C(=O)[C@]3(O)C(O)=C(C(N)=O)C(=O)[C@@H](N(C)C)[C@@H]3[C@@H](O)[C@@H]21,Potency,[1],inactive
same,"activity, negative = cell killing",[2]; [4],-22.1%
same,"activity, negative = cell killing",[2]; [5],-13%
CC(C)C(=O)Nc1ccc([N+](=O)[O-])c(C(F)(F)F)c1,Potency,[1],inactive
NC(CO)C(=O)NNCc1ccc(O)c(O)c1O (centres undefined),Potency,[1],inactive
same,"activity, negative = cell killing",[2]; [4],-5.28%
same,"activity, negative = cell killing",[2]; [5],-22%
same,"activity, negative = cell killing",[2]; [7],-18.9%
same,"activity, negative = cell killing",[2]; [6],12.3%
CC1(CN2CCC(n3c(=O)[nH]c4ccccc43)CC2)OCc2ccccc2-n2cccc21 (centres undefined),Potency,[1],inactive
CCN1CCCC1CNC(=O)c1cc(S(=O)(=O)CC)c(N)cc1OC (centres undefined),Potency,[1],inactive
same,"activity, negative = cell killing",[2]; [4],6.58%
same,"activity, negative = cell killing",[2]; [5],-2.77%
same,"activity, negative = cell killing",[2]; [6],-4.87%
CN1CCN(CCCN2c3ccccc3Sc3ccc(Cl)cc32)CC1,Potency,[1],inactive
COc1cc2nc(N3CCN(C(=O)c4ccco4)CC3)nc(N)c2cc1OC,Potency,[1],inactive
CN1CCC(=C2c3ccccc3CC(=O)c3sccc32)CC1,Potency,[1],inactive
same,"activity, negative = cell killing",[2]; [6],-13.4%
same,Potency,[2]; tumour line A,14.1 µM (active)
same,Potency,[2]; tumour line D,12.6 µM (active)
CCOC(=O)c1ncn2c1CN(C)C(=O)c1cc(F)ccc1-2,Potency,[1],inactive
same,"activity, negative = cell killing",[2]; [4],-16%
same,"activity, negative = cell killing",[2]; [5],3.15%
same,"activity, negative = cell killing",[2]; [6],4.97%
Clc1ccc2c(c1)C(N1CCNCC1)=Nc1ccccc1O2,Potency,[1],inactive
same,"activity, negative = cell killing",[2]; [4],-27.8%
same,"activity, negative = cell killing",[2]; [5],-2.29%
same,"activity, negative = cell killing",[2]; [6],-0.706%
same,Potency,[2]; tumour line A,14.1 µM (active)
CS(=O)(=O)CCNCc1ccc(-c2ccc3ncnc(Nc4ccc(OCc5cccc(F)c5)c(Cl)c4)c3c2)o1,Potency,[1],inactive
same,"activity, negative = cell killing",[2]; [4],-6.77%
same,"activity, negative = cell killing",[2]; [5],-7.21%
same,"activity, negative = cell killing",[2]; [6],-22.4%
CCCNCC(O)COc1ccccc1C(=O)CCc1ccccc1 (centres undefined),Potency,[1],inactive
same,"activity, negative = cell killing",[2]; [6],27.1%
same,Potency,[2]; tumour line A,7.08 µM (active)
COc1ccccc1OCC(O)CN1CCN(CC(=O)Nc2c(C)cccc2C)CC1 (centres undefined),Potency,[1],inactive
same,"activity, negative = cell killing",[2]; [4],-2.09%
same,"activity, negative = cell killing",[2]; [5],-4.68%
same,"activity, negative = cell killing",[2]; [6],-16.2%
O=C(CCCN1CCC(O)(c2ccc(Cl)cc2)CC1)c1ccc(F)cc1,Potency,[1],inactive
same,"activity, negative = cell killing",[2]; [6],-10.7%
same,Potency,[2]; tumour line A,11.2 µM (active)
same,Potency,[2]; tumour line D,15.8 µM (active)
Cn1ccc2cc3c(cc21)CCN3C(=O)Nc1cccnc1,Potency,[1],inactive
Nc1nc2c(ncn2COC(CO)CO)c(=O)[nH]1,Potency,[1],inactive
same,"activity, negative = cell killing",[2]; [8],-13.4%
same,"activity, negative = cell killing",[2]; [9],-13.7%
same,"activity, negative = cell killing",[2]; [10],-24.4%
COc1ccc(CCN(C)CCCC(C#N)(c2ccc(OC)c(OC)c2)C(C)C)cc1OC (centres undefined),Potency,[1],inactive
same,"activity, negative = cell killing",[2]; [6],-2.06%
same,Potency,[2]; tumour line A,10 µM (active)
same,Potency,[2]; tumour line B,35.5 µM (active)
Cc1cnc(C(=O)NCCc2ccc(S(=O)(=O)NC(=O)NC3CCCCC3)cc2)cn1,Potency,[1],inactive
same,"activity, negative = cell killing",[2]; [4],-8.45%
same,"activity, negative = cell killing",[2]; [5],-17.1%
same,"activity, negative = cell killing",[2]; [6],18%
CC(=O)OCC(CCn1cnc2cnc(N)nc21)COC(C)=O,Potency,[1],inactive
same,"activity, negative = cell killing",[2]; [4],-16.1%
same,"activity, negative = cell killing",[2]; [5],-3.4%
same,"activity, negative = cell killing",[2]; [7],-17.2%
same,"activity, negative = cell killing",[2]; [6],-0.294%
NC12CC3CC(CC(C3)C1)C2,Potency,[1],inactive
same,"activity, negative = cell killing",[2]; [4],-22.3%
same,"activity, negative = cell killing",[2]; [7],14.4%
same,"activity, negative = cell killing",[2]; [6],2.2%
CC(CCc1ccc(O)cc1)NCCc1ccc(O)c(O)c1 (centres undefined),Potency,[1],inactive
same,"activity, negative = cell killing",[2]; [6],5.45%
same,Potency,[2]; tumour line A,28.2 µM (active)
same,Potency,[2]; tumour line B,31.6 µM (active)
COC(=O)Nc1nc2ccc(C(=O)c3cccs3)cc2[nH]1,Potency,[1],0.316 µM (active)
CC(C)(C)C(=O)Oc1ccc(S(=O)(=O)Nc2ccccc2C(=O)NCC(=O)O)cc1,Potency,[1],inactive
same,"activity, negative = cell killing",[2]; [4],-13.7%
same,"activity, negative = cell killing",[2]; [5],-10.4%
same,"activity, negative = cell killing",[2]; [7],-15.5%
same,"activity, negative = cell killing",[2]; [6],-13.4%
same,Potency,[3],inactive

# Source: PubChem BioAssay (NCATS)
